RORgamma inh – ROR gamma (mouse) transcription inhibition; P51450; Potency, µM (series often up to 53.6 µM), for the others: at the top dose activity change, negative = inhibition, actives largely listed as inhibitors; actives 5.4% (n = 310,000); Drosophila S2 Gal4-RORgamma UAS-luciferase reporter, 20 h; further: potency means the concentration at half of the fitted maximal effect; nearly all actives have a fitted effect of over 60% in size
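Luciferase reporter read in Schneider cells carrying Gal4-RORγ (mouse) and UAS-Photinus luciferase; cells given compound 1 h before 700 uM copper sulfate induction, then incubated 20 h at ambient temperature.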
Gal4-VP16 FLuc – Gal4-VP16 reporter inhibition counter-screen | Potency, µM (series often up to 53.6 µM), inactives show at the highest dose activity, negative = inhibition, actives largely listed as inhibitors | Drosophila S2 Gal4-VP16 UAS-luciferase, luminescence, 20 h | actives 3.5% (n = 310,000) | AID 2546;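 further: Gal4-VP16 expression switched on by copper sulfate through the metallothionein promoter; potency means the concentration at half of the fitted maximal effect; nearly all actives have a fitted effect of over 50% in size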
FBPA coupling cs – counter-screen for Giardia aldolase inhibitors: coupling enzyme system; coupling enzyme system counterscreen, AmpLite Red fluorescence; AID 2472; activity change, negative = inhibition, % at 58.2 µM, hits read low; actives 0.67% (n = 290,000); in the data active means activity change below about -30%
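Fluorescence at 525 nm excitation and 598 nm emission measured inhibition of the coupled detection system without aldolase. Compounds (at 57.5 uM final) were preincubated 10 min at room temperature with coupling enzyme reagent before a 20 min substrate/AmpLite Red step.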
TSHR antag – human thyrotropin receptor antagonism. P16473. TSHR-expressing cells, TSH-stimulated cAMP HTRF, 2 h; hits give low values. activity change, negative = inhibition, % at 11.5 µM. actives 0.2% (n = 330,000). AID 504810;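 active means activity change below a set negative limit, meaning inhibition stronger than a set level, cut at about -70% in these data; inconclusive means activity change between two set negative limits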
Target sequence (P16473 whole entry, looked up): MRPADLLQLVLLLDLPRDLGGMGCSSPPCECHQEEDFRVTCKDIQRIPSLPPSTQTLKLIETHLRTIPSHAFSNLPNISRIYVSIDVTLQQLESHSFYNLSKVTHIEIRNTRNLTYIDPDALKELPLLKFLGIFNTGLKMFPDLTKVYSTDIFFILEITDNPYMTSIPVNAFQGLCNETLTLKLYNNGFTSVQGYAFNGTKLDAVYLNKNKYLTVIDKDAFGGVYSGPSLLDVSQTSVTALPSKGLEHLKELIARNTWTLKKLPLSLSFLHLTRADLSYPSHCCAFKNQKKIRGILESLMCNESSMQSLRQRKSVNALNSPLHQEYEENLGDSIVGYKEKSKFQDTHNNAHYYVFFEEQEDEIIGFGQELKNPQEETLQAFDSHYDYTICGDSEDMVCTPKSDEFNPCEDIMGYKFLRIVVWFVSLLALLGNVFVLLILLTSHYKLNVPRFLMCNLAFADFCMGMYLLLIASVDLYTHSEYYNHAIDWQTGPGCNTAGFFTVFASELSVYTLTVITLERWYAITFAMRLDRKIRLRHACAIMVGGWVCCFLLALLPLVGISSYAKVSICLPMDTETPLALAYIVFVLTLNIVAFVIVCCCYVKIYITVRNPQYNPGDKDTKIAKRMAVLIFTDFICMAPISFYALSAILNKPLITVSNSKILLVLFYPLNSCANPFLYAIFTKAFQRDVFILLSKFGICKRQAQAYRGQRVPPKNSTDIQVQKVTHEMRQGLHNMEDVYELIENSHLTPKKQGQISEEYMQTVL
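Antagonism was scored as loss of TSH-driven cAMP in TSHR cells, stimulated with 4nM TSH (EC80) for 2 hours at 37 deg C and detected by homogeneous HTRF competition immunoassay.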
ELG1 DNA repair – blocks ELG1-dependent DNA repair in HEK293T cells; AID 504467; Potency, µM (titrated, usually from 46.1 µM), inactives show at the top dose activity change, negative = inhibition, actives largely listed as inhibitors; HEK293T ELG1-luciferase reporter, luminescence, 16 h; DNA damage induced by 5-fluorouridine; actives 2.3% (n = 330,000); further: potency means the concentration at half of the fitted maximal effect; nearly all actives have a fitted effect of over 55% in size
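Reporter activity after DNA damage by 5-fluorouridine is monitored. Compound-treated cells incubate 16 hr at 37 °C, then ONE-Glo is added for 30 min before luminescence reading.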
Starred values were filed as active, the others as inactive; ? = inconclusive; nt = no result shown; ! = not confirmed by another sample; [ ] = another dose, or the depositor's remark. Only some compounds are listed: those with a hit (about 8% of all), similar ones and a draw of the others. Unless noted, the call rests on the fitted dose curve; in most records, active means well fitted curve in the direction sought with a large enough effect; inconclusive means small, poorly fitted or top-dose-only effect, or another doubt; inactive means no such curve, though single readings can be large; an effect the other way counts as inactive or inconclusive. On the % scale 0 is the no-effect control and ±100 the full control effect.

SMILES | RORgamma inh | Gal4-VP16 FLuc | FBPA coupling cs | TSHR antag | ELG1 DNA repair
O=C(CCNC(=O)c1ccc([N+](=O)[O-])cc1)NNC(=O)c1ccccc1F | nt | nt | nt | 50.2 | 6.8%
Cc1ccc2c(c1)sc(=NC(=O)c1cccs1)n2C | 8.91µM* | 7.94µM* | -4.2 | -30.3 | ?
CCOC(=O)c1c(C=O)c(C)n(Cc2ccc(Cl)cc2)c1C | -13.5% | 4.1% | 1.9 | 7.1 | ?
CC1=C(c2ccccc2)C(=S)NC(C)(C)C1 | 2.51µM* | 7.08µM* | -2.2 | -6.7 | 1.2%
Cc1cccc(C(=O)Oc2ccc(/C=N/O)cc2)c1 | 5.62µM* | 2µM* | -2.0 | -7.0 | ?
COCCN1Cc2cccc(C(=O)N3CCN(c4cc(C)ccc4C)CC3)c2C1=O | 13.1% | 3.3% | 1.3 | 1.5 | -13.1%
Cc1nc2ccc(S(=O)(=O)c3ccc4nc(C)[nH]c4c3)cc2[nH]1 | 18.2% | -1.7% | 3.1 | 16.9 | -3.9%
CC1CC(C)(C)NC(=S)N1CCC(=O)NCc1ccc(F)cc1 (stereo not drawn) | ? | 3.5% | 0.4 | -3.8 | 15.9%
CC(=O)Nc1ccc(S(=O)(=O)N2CCC(n3cnc4cc(F)ccc43)CC2)cc1 | ? | 0.9% | -1.7 | -9.1 | 10µM*
O=C(NC(=S)Nc1cccc(Cl)c1N1CCOCC1)c1cccs1 | 3.16µM* | 17.8µM* | 2.6 | -5.1 | ?
Cc1cc(C)n(-c2ccc(NC(=O)C3CCCCN3Cc3cccc4c3OCO4)cc2)n1 (stereo not drawn) | nt | nt | -6.5 | -7.4 | ?
O=C(NN=c1c(=O)c2ccccc2c1=O)c1ccccc1 | -39.9% | ? | -42.7* | 8.0 | -16.3%
Cc1nn(Cc2ccc(Cl)cc2)c(C)c1NC(=O)c1c(-c2ccccc2)noc1C | ? | -24.1% | 7.9 | 9.6 | 13µM*
CCOC(=O)C1CCN(C(=O)c2ccc(S(=O)(=O)Nc3ccccc3Cl)cc2)CC1 | nt | nt | nt | -0.1 | -6.3%
CC(=O)Nc1ccc(C2=NNC(=Nc3cccc(S(=O)(=O)N(C)C)c3)SC2)cc1 | -16.4% | ? | -2.7 | -1.9 | ?
Cc1cnc(CNc2cc(-c3ccccc3CN(C)C)ncn2)cn1 | -8.9% | 0.9% | 0.9 | nt | nt
COc1ccc(C2/C=C\[C@H](O[Si](C)(C)C(C)(C)C)[C@H](C(C)C)CC(=O)N2Cc2ccccc2)cc1 (stereo partly drawn) | 1.2% | 5.0% | -2.2 | nt | nt
Cc1cc(NC(=O)NC(=O)c2ccc(F)cc2F)n[nH]1 | 8.91µM* | ? | 0.7 | 9.2 | ?
Cc1[nH][nH]c(=O)c1C(c1ccc(-c2ccc(F)cc2)o1)c1c(C)[nH][nH]c1=O | ? | ? | -36.8* | 0.4 | -0.9%
Cc1cc(-c2cccs2)c(C#N)c(=S)[nH]1 | 10µM* | ? | 0.3 | 25.0 | 0.0%
Cc1ccc(C(C)C)cc1OCC(=O)Nc1ccc(-n2cnnn2)cc1 | nt | nt | nt | -10.5 | 4.0%
COc1cccc(-c2cncnc2NCc2cccnc2)c1 | -0.2% | -6.2% | 1.7 | nt | nt
Cc1cc(O)ccc1Nc1nc(-c2cccnc2)cs1 | ? | -7.3% | 0.4 | 15.2 | ?
Cc1nn(-c2ccccc2)c2sc(-c3n[nH]c(=S)o3)cc12 | 2.82µM* | -10.1%[0.365 µM] | 13.6 | -27.2 | 12.2%
O=C(NCC1CCCN(C(=O)c2cccc(C(F)(F)F)c2)C1)c1ccc(F)cc1 (stereo not drawn) | 15.8% | 1.0% | 2.6 | -131.9* | -6.9%
SMILES | RORgamma inh | Gal4-VP16 FLuc | FBPA coupling cs | TSHR antag | ELG1 DNA repair
COCC(=O)N/N=C/c1c(C)[nH]n(-c2ccccc2)c1=O | 0.631µM* | ? | -17.8 | 12.0 | ?
Cc1cn([C@@H]2C[C@H](N=[N+]=N)[C@H](CO)O2)c(=O)[nH]c1=O | 13.7%[16.9 µM] | -4.9%[17 µM] | 1.2 | nt | nt
O=c1c(-c2ccc(F)cc2)nc2cncnc2n1C1CC1 | -12.4% | -14.8% | 2.1 | nt | nt
COc1ccccc1N(C)S(=O)(=O)c1ccc(C(=O)Nc2cc(F)ccc2C)cc1 | nt | nt | nt | -19.4 | 18.3µM*
CC1CCCN(C(=S)Nc2ccc(Nc3ccccc3)cc2)C1 (stereo not drawn) | 11.2µM* | ? | 5.7 | -2.6 | ?
Cc1ccc(C(=O)CC(=O)c2cccc(F)c2)c(O)c1 | 11.2µM* | ? | -1.9 | -9.0 | 0.0%
CSc1cc(-c2ccc(Cl)cc2)c(C(=O)NN)s1 | 11.2µM* | ? | 0.2 | -9.5 | -2.2%
COc1cccc(OC)c1OCCCCc1c(C)n[nH]c1C | 24.4% | -6.1% | -0.6 | -18.2 | -13.4%
Cc1ccc(S(=O)(=O)Nc2ccc(NS(=O)(=O)c3ccc(C)cc3)c3ncccc23)cc1 | 5.01µM* | 5.62µM* | -6.5 | nt | nt
CCCOc1ccc(C(=O)Nc2nc(C)c(Cc3ccc4c(c3)OCO4)s2)cc1 | ? | ? | 0.4 | -0.9 | ?
COc1ccc2c(c1OC)C(=O)OC2N1C(=O)CC[C@H]1C(=O)Nc1ccc2c(c1)OCO2 (stereo partly drawn) | -6.4% | -5.2% | -0.5 | 2.9 | ?
Cc1nn(Cc2ccccc2)c(C)c1/C=N/NC(=O)c1ccccc1O | 11.2µM* | 17.8µM* | 7.5 | 3.3 | ?
CNS(=O)(=O)c1cccc(C(=O)OCC(=O)Nc2ccc(N3CCCCC3)cc2)c1 | ? | -0.3% | -2.1 | 15.0 | 29.4%
CCc1ccccc1NS(=O)(=O)c1cc2c3c(c1)CCN3C(=O)CC2 | nt | nt | nt | 1.6 | -2.1%
COc1ccc2c(c1)c1ncnc(N3CCN(Cc4ccc5c(c4)OCO5)CC3)c1n2C | -14.8% | -1.0% | 3.4 | -11.1 | 16.4µM*
CCC(=O)N1N=C(c2cccc(NS(C)(=O)=O)c2)CC1c1cccs1 (stereo not drawn) | 4.7% | 4.4% | 7.8 | 1.9 | 23.1µM*
CCCCOc1ccc(S(=O)(=O)N2CCN(c3ccc(N4CCN(CC)CC4)nn3)CC2)cc1 | nt | nt | nt | 20.7 | 15.2%
CC1CCCN(c2ccc3nc4ccccc4c(=O)n3n2)C1 (stereo not drawn) | 8.91µM* | 4.47µM* | -2.8 | -7.1 | ?
CCOC(=O)c1ccc(-c2ccc(/C=C(\C#N)C(=O)NCc3cccs3)o2)cc1 | ? | 3.16µM* | 5.8 | -5.1 | ?
CC[C@]12c3[nH]c4ccc(Cl)cc4c3CCN1C(=O)[C@@H](CC(=O)NCCN1CCOCC1)C[C@@H]2C(=O)N1CCN(C(=O)c2ccco2)CC1 | nt | nt | nt | -11.2 | 4.0%
CN(C)S(=O)(=O)c1ccc(Cl)c(NC(=O)CN2CCN(Cc3ccc4c(c3)OCO4)CC2)c1 | 37.5% | -3.2% | -2.0 | -8.6 | 20.6µM*
COc1ccc(-c2nc(NC(C)=O)sc2-c2ccc(OC)cc2)cc1 | -37.6% | -16.5% | -52.4* | -4.2 | ?
